Results from PubChem BioAssay AID488841 (Sanford-Burnham Center for Chemical Genomics, 2010).
In all, about 1,400 compounds went through this assay and about 380 (27%) were called active.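 How the source made its calls: active means mean inhibition above 50% across duplicate retests at 10 µM; inactive means the rest.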 The list shows a part of the results.

Test: inhibition of NALP1/ASC/caspase-1 reporter signal in yeast, confirmation, NALP1 inhibitor project, S. cerevisiae, luminescence, single concentration (AID 488841);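 further: plate controls were DMSO in galactose medium for no effect and cells in plain SD medium for full effect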
Conditions: S. cerevisiae NALP1/ASC/Caspase-1 reporter, beta-gal luminescence; at 10 µM; stronger effect = higher value

| SMILES | inhibition |
| --- | --- |
| Cc1ccc(F)cc1NCC(=O)Nc1ccc(Br)cc1 | 47.6% (inactive) |
| CC1CC(C)CN(S(=O)(=O)c2ccc(C(=O)NCc3ccc4c(c3)OCO4)cc2)C1 (stereo unspecified) | 24.1% (inactive) |
| COc1ccc(OCCCC(=O)NCC(C)C)cc1 | 32.4% (inactive) |
| COc1ccc(OC)c(N/C(=N/C(=S)Nc2ccccc2)Nc2nc(C)cc(C)n2)c1 | 30.3% (inactive) |
| COc1ccc2[nH]c(C)c(CCNC(=S)Nc3cc(C)cc(C)c3)c2c1 | 30% (inactive) |
| O=C(Nc1ccc(Nc2ccccc2)cc1)C(Cl)Cl | 78.8% (active) |
| Clc1ccc2oc3c(Cl)ncnc3c2c1 | 23.1% (inactive) |
| C/C(=N\Nc1nc2c(s1)CCCC2)c1ccccc1 | 29.5% (inactive) |
| CCCCN(Cc1ccccc1)C(=O)C1CCN(Cc2sccc2C)CC1 | 40.8% (inactive) |
| COC(=O)c1cc(OC)c(OC)cc1NC(=S)N1CCN(c2ccccc2)CC1 | 30% (inactive) |
| COc1ccc(NC(=O)N2CCC(CO)(CC3CCCCO3)CC2)c(OC)c1 (stereo unspecified) | 29.4% (inactive) |
| Cc1cccc(/C=C/C(=O)c2ccc(NC3=NCCCS3)cc2)c1 | 62% (active) |
| Cc1cc(OCCN2CCCC2)cc(C(C)C)c1 | 34.4% (inactive) |
| CCN(CC)C1CC(=O)N(c2cccc(C)c2)C1=O (stereo unspecified) | 57.5% (active) |
| O=C1C=CC(=O)N1c1ccc(OC(F)F)cc1 | 59.8% (active) |
| O=C(/C=C/Sc1ccccc1)c1ccc(Cl)cc1 | 38.4% (inactive) |
| Cc1[nH]c2ccccc2c1C(=O)CSc1nc2ncc(Cl)cc2[nH]1 | 25.4% (inactive) |
| CSc1ccc(/C=C/C(=O)c2ccc(NC(C)=O)cc2)cc1 | 51% (active) |
| COC(=O)c1cc(=O)n(-c2c(Cl)cc(C(F)(F)F)cc2Cl)[nH]1 | 28.1% (inactive) |
| O=[N+]([O-])c1cc2oc3c(c2c(C=NCc2ccccc2)c1O)CCCC3 | 34.6% (inactive) |
| CCN1/C(=C/c2ccc3ccc(C)cc3[n+]2CC)Sc2ccccc21 | 21.4% (inactive) |
| Cc1cc(N2CCOCC2)n2ncc(-c3ccccc3)c2n1 | 46.7% (inactive) |
| COc1ccc(N2CCN(CCNC(=O)Nc3ccc(Cl)cc3)CC2)cc1 | 22.3% (inactive) |
| Cc1ccccc1N(CC(=O)N/N=C/c1ccccc1Cl)C(=O)c1ccccc1 | 32% (inactive) |
| Cn1cccc1/C=N/N1CCN(Cc2ccc(Cl)cc2)CC1 | 31.7% (inactive) |
| CCCCC(=O)Nc1ccc(C(=O)NNC(=S)NC(=O)c2ccco2)cc1 | 42.2% (inactive) |

| SMILES | inhibition |
| --- | --- |
| Cc1cc(C)cc(-n2nnc(C(=O)NCc3ccccc3)c2N)c1 | 34.6% (inactive) |
| CN1/C(=C\C(=O)Nc2ccc(Cl)cc2)C(C)(C)c2ccccc21 | 42.2% (inactive) |
| CC1CCCC(NC(=O)C2CCN(S(=O)(=O)N3CCCCC3)CC2)C1C (stereo unspecified) | 26.3% (inactive) |
| COC(=O)/C=C/C(=O)Nc1cccc(C(F)(F)F)c1 | 56.3% (active) |
| CNC(=O)c1nnsc1S(=O)c1ccc(Cl)cc1 (stereo unspecified) | 88.7% (active) |
| Cc1c(C(=O)N2CCOCC2)[nH]c2ccc(OCc3ccccc3)cc12 | 29.4% (inactive) |
| O=C(Cc1ccc(Cl)cc1)Oc1cccc2cccnc12 | 27.7% (inactive) |
| Clc1ccc(OCCCNCc2ccccc2)c2ccccc12 | 49.3% (inactive) |
| Cc1cccc(/C(N)=N/OC(=O)c2cccc3ccccc23)c1 | 28.9% (inactive) |
| COC(=O)C1=C(C)NC(C)=C(C(=O)OC)C1c1ccc(OC(=O)c2oc3ccccc3c2C)c(OC)c1 | 10.6% (inactive) |
| O=C1CCCc2ccccc2N1Cc1ccc(Cl)cc1Cl | 28.2% (inactive) |
| COc1ccccc1CN(Cc1nc2ccccc2c(=O)[nH]1)C(=O)Nc1ccccc1 | 36.4% (inactive) |
| CCOc1ccc(OCCCCn2ccnc2)cc1 | 34.5% (inactive) |
| Cc1nn(-c2ccccc2)c(Cl)c1/C=C(\C#N)C(=O)NC(C)C | 55.2% (active) |
| O=C(Nc1nc2ccccc2s1)C1c2ccccc2Oc2ccccc21 | 45.9% (inactive) |
| O=C(N/N=C/c1cc2c3c(c1O)CCCN3CCC2)c1ccccc1O | 25.8% (inactive) |
| CCOC(=O)/C(=N\Nc1ccc(Cl)cc1)c1csc(Nc2ccccc2)n1 | 27.4% (inactive) |
| CCOC(=O)N1CCN(c2ccc(Cl)c(Cl)c2)CC1 | 60.3% (active) |
| CN(C)C(CNC(=O)CCCOc1ccccc1)c1ccco1 (stereo unspecified) | 30.6% (inactive) |
| COc1cccc(C2c3c(-c4ccccc4O)n[nH]c3C(=O)N2Cc2ccco2)c1 (stereo unspecified) | 29.4% (inactive) |
| CN(C)CCCN(C(=O)c1ccc2c(c1)CCCC2)c1nc2ccc(F)cc2s1 | 64.8% (active) |
| CC(=O)C1=C(O)C(=O)N(CCC(=O)O)C1c1ccc(Cl)cc1Cl (stereo unspecified) | 24.1% (inactive) |
| COC(=O)c1cccc(NC(=O)/C=C/c2ccc3c(c2)OCO3)c1 | 60.6% (active) |
| O=C(NCc1ccc(F)cc1)c1cc(-c2ccco2)on1 | 33% (inactive) |
| Cc1ccc(/C=N/Nc2ccnc3cc(Cl)ccc23)c(C)c1 | 38.3% (inactive) |
| COc1cccc(C(=O)N2CCCC(c3nc(-c4cccs4)no3)C2)c1 (stereo unspecified) | 29.9% (inactive) |

| SMILES | inhibition |
| --- | --- |
| Nc1ccc(C(=O)c2cccs2)cc1 | 44% (inactive) |
| Clc1ccc(Nc2ccc(NCc3ccccc3)nn2)cc1 | 75.7% (active) |
| CN1CCN(C(=O)CSc2nc3c(c(=O)n(C)c(=O)n3C)n2C)CC1 | 29.1% (inactive) |
| O=C(Cn1c(=O)oc2ccccc21)Nc1ccc(Cl)cc1 | 33% (inactive) |
| COCCN=C1Sc2nc3ccc(C)cc3cc2CN1Cc1ccco1 | 45.9% (inactive) |
| Cc1ccc(Oc2ccccc2/C=N/O)cc1 | 42.1% (inactive) |
| CCOC(=O)c1ccccc1NC(=O)COc1cc(=O)n(CC)c2ccccc12 | 8% (inactive) |
| O=S(=O)(Nc1cccnc1)c1cccs1 | 26.2% (inactive) |
| Cc1cc(C)c(S(=O)(=O)N(CC(=O)O)CC(=O)O)c(C)c1 | 25.9% (inactive) |
| N#C/C(=C/c1cccs1)c1nc2ccccc2[nH]1 | 89% (active) |
| CN(C)c1ccc(/C=N/NC(=O)c2nnn(-c3nonc3N)c2CN(C)c2ccccc2)cc1 | 25.6% (inactive) |
| OC(CNCCc1ccc(C(F)(F)F)cc1)COc1cccc2ccccc12 (stereo unspecified) | 65.5% (active) |
| CC1CCCN(CCC(=O)c2ccc(Br)cc2)C1 (stereo unspecified) | 28.8% (inactive) |
| CCC(=O)c1ccc(OCC(O)CN2CCN(c3cccc(C(F)(F)F)c3)CC2)cc1 (stereo unspecified) | 49.5% (inactive) |
| CC1CCCC(C)N1C(=O)CN1CCN(c2nc(-c3ccc(F)cc3)cs2)CC1 (stereo unspecified) | 19.6% (inactive) |
| CCN1c2ccccc2-c2nc3ccccc3n2C1c1cccs1 (stereo unspecified) | 32.9% (inactive) |
| CC(C)OCCCNC(=O)c1cc2c(=O)n(C)c3ccccc3c2n1C | 18.5% (inactive) |
| C#CCCCCCCC#CCN(C)C | 28.6% (inactive) |
| CC(C)c1nc(SCC(=O)Nc2ccc3c(c2)OCCO3)n[nH]1 | 19.3% (inactive) |
| Cc1ccc(NC(=O)N2CCc3ccccc3C2)cc1 | 64.8% (active) |
| CC(NC(=O)/C(C#N)=C/c1ccc([N+](=O)[O-])o1)c1ccccc1 (stereo unspecified) | 52.1% (active) |
| CCC(C(=O)OC)n1cnc2scc(-c3ccc(C)c(C)c3)c2c1=O (stereo unspecified) | 98.8% (active) |
| O=C(CSc1ncn[nH]1)NC12CC3CC(CC(C3)C1)C2 | 22.3% (inactive) |
| Clc1ccc(CO/N=C2\CCCc3nonc32)c(Cl)c1 | 44.9% (inactive) |
| O=C(Nc1ccc2c(c1)CCC2)c1ccccc1 | 73.4% (active) |
| Cc1ccc(S(=O)(=O)NCC(=O)N(CC(=O)NC(C)(C)C)Cc2cccs2)cc1 | 31.3% (inactive) |

| SMILES | inhibition |
| --- | --- |
| CS(=O)(=O)N(Cc1ccccc1)c1ccc(C(=O)Nc2cccnc2)cc1 | 19.7% (inactive) |
| Cc1nc([N+](=O)[O-])c(Br)n1CC(=O)c1ccc(Cl)cc1 | 37.6% (inactive) |
| CN1CCC(Oc2ccc(Sc3ccccc3)cc2)CC1 | 40.1% (inactive) |
| O=[N+]([O-])c1ccc(/C=N/NS(=O)(=O)c2ccc(Cl)cc2)o1 | 36.3% (inactive) |
| Cc1cc2ccccn2c1C(C[N+](=O)[O-])c1ccc(N(C)C)cc1 (stereo unspecified) | 31.1% (inactive) |
| CCOC(=O)c1cc(-c2ccc(OC)cc2)nc2c1c(C)nn2CCC#N | 49.9% (inactive) |
| Cc1cccnc1NC(=O)c1ccccc1NC(=O)C(C)(C)C | 36.7% (inactive) |
| CCOC(=O)c1nnc(-c2ccc(C)cc2)nc1Sc1ccc(Cl)cc1 | 10.3% (inactive) |
| O=C(COC(=O)/C=C/c1cccs1)Nc1nc(-c2ccccc2)cs1 | 13.8% (inactive) |
| COc1ccc(C2=NN3C(=O)c4c(ccc(OC)c4OC)C3C2)cc1 (stereo unspecified) | 37.6% (inactive) |
| Cc1ccc(OCc2nc(-c3ccc(Cl)cc3)n[nH]2)cc1 | 66.9% (active) |
| O=C(CCl)Nc1cc(-c2ccccc2)nn1-c1ccccc1 | 68.9% (active) |
| Cc1ccc(OC(=S)Nc2ccc(O)cc2)cc1 | 90.7% (active) |
| CCOC(=O)C1C(=O)Oc2ccc3ccccc3c2C1C1CCOC1=O (stereo unspecified) | 19.4% (inactive) |
| COc1ccc(Cc2ccc(OC)c(N)c2)cc1N | 36.5% (inactive) |
| O=C(/C=C/c1cccc([N+](=O)[O-])c1)c1ccco1 | 38.9% (inactive) |
| O=[N+]([O-])c1cc(C(F)(F)F)ccc1NCCc1c[nH]c2ccc(O)cc12 | 51.8% (active) |
| CCOP(=O)(C1=C(O)C(=O)C(C(C)(C)C)=CC1=O)c1ccccc1 (stereo unspecified) | 24.9% (inactive) |
| CCOC(=O)C1CCCCN1Cc1cccc(F)c1 (stereo unspecified) | 19.9% (inactive) |
| COCCNC(=O)c1ccc(C)c(S(=O)(=O)Nc2ccc(C)cc2)c1 | 32.9% (inactive) |
| O=C(COc1cccc2ccccc12)N1CCN(c2ccccc2)CC1 | 48.1% (inactive) |
| O=[N+]([O-])/C(C(=C(Cl)Cl)N1CCN(Cc2ccccc2)CC1)=C1\NCCN1Cc1ccc(Cl)nc1 | 35.4% (inactive) |
| CC1(C)COC(/C=C/c2ccc([N+](=O)[O-])cc2)=N1 | 74.7% (active) |
